# Laboratory results published in paper PMC5540273 (PLoS ONE, 2017).
# Legend:
# Conditions in all cases: concentration: 1 μM, replicates: in singlicate; n = 1
# EPHA3 = tested on: EPHA3
# EPHA4 = tested on: EPHA4
# EPHA5 = tested on: EPHA5
# EPHA6 = tested on: EPHA6
# EPHA7 = tested on: EPHA7
# EPHA8 = tested on: EPHA8
# EPHB1 = tested on: EPHB1
# EPHB2 = tested on: EPHB2
# EPHB3 = tested on: EPHB3
# EPHB4 = tested on: EPHB4
# EPHB6 = tested on: EPHB6
# ERBB2 = tested on: ERBB2
# ERBB3 = tested on: ERBB3
# ERBB4 = tested on: ERBB4
# ERK1 = tested on: T1, ERK1
# T1 construct: gene MAPK3
# ERK2 = tested on: T2, ERK2
# T2 construct: gene MAPK1
# ERK3 = tested on: T3, ERK3
# T3 construct: gene MAPK6
# ERK4 = tested on: T4, ERK4
# T4 construct: gene MAPK4
# ERK5 = tested on: T5, ERK5
# T5 construct: gene MAPK7
# ERK8 = tested on: T6, ERK8
# T6 construct: gene MAPK15
# 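Further: KINOMEscan kinase panel screen.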
Structure (SMILES),%Inh (EPHA3),%Inh (EPHA4),%Inh (EPHA5),%Inh (EPHA6),%Inh (EPHA7),%Inh (EPHA8),%Inh (EPHB1),%Inh (EPHB2),%Inh (EPHB3),%Inh (EPHB4),%Inh (EPHB6),%Inh (ERBB2),%Inh (ERBB3),%Inh (ERBB4),%Inh (ERK1),%Inh (ERK2),%Inh (ERK3),%Inh (ERK4),%Inh (ERK5),%Inh (ERK8)
COc1cc2c(cc1OC[C@@H](O)CO)ncc1c3ccc(C#N)cc3[nH]c21,0%,8%,11%,10%,0%,0%,0%,0%,14%,4%,44%,22%,2%,0%,0%,15%,0%,7%,0%,33%
COc1cc(Nc2nccc(N3CCC(NC(=O)c4cccc(NC(C)=O)c4)C3)n2)cc(OC)c1OC (stereo not shown) [GSK1379754],0%,9%,6%,20%,11%,26%,15%,0%,17%,12%,78%,16%,0%,1%,0%,14%,0%,1%,0%,0%
COC(=O)Nc1nc2cc(Oc3ccc(NC(=O)Nc4cc(F)ccc4F)cc3)ccc2[nH]1.Cl [GW701424],8%,37%,1%,75%,16%,75%,37%,68%,1%,53%,5%,43%,26%,27%,0%,3%,8%,0%,0%,0%
COc1ccc(Nc2ncc(C#N)c(Nc3ccccc3C(N)=O)n2)cc1N1CCN(C)CC1.Cl [GSK1558669],95%,61%,35%,86%,81%,29%,98.6%,59%,28%,76%,98.3%,80%,96.6%,88%,7%,0%,100%,100%,99.9%,98.9%
c1ccc(-c2n[nH]cc2-c2ccnc3ccccc23)nc1 [GW271431],14%,2%,0%,1%,6%,9%,32%,0%,7%,11%,10%,9%,0%,25%,0%,6%,10%,11%,0%,0%
Cc1nnc(-c2ccc(C)c(-c3ccc(C(=O)Nc4ccc(NS(C)(=O)=O)cc4)cc3)c2)o1 [GW702865],8%,0%,0%,0%,0%,3%,6%,10%,0%,5%,10%,33%,20%,8%,10%,0%,0%,0%,0%,0%
c1ccc(-c2cc(-c3c[nH]nc3-c3ccccn3)ccn2)cc1 [GW576604],15%,0%,0%,0%,0%,0%,20%,0%,0%,7%,0%,0%,16%,52%,8%,0%,0%,3%,0%,0%
NS(=O)(=O)c1cccc(-c2ccc3nccc(-c4cccc(S(N)(=O)=O)c4)c3c2)c1 [GW867253],11%,0%,2%,0%,0%,4%,0%,0%,0%,0%,0%,11%,0%,7%,0%,0%,0%,0%,0%,1%
